From PubChem BioAssay
An excerpt weighted towards active compounds, which were near 32% of everything screened.
PostGolgi yeast: growth inhibition of a yeast mutant, post-Golgi transport screen. post-Golgi transport phenotypic cell assay. inhibition, % at 10 µM. 98,000 tested, 0.9% active;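 note: yeast cells grown in 1536-well plates; yeast grown about 18 h at 30C before absorbance read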
CYP2C19 inh: human CYP2C19 inhibition | P33261 | CYP2C19 Supersomes, luciferin-H EGE luminescence, 30 min | 96,000 tested, 21% active | inhibition, % at 5 µM;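 active = CYP2C19 inhibition above a set limit at 5 µM in the primary screen, cut at about 50% in these data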;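 note: plate controls were negative control wells for no effect and 2.5 mM tranylcypromine positive control for full effect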
CYP2C9 act: activators of human CYP2C9; P11712; recombinant CYP2C9, luciferin-H conversion, luminescence; hits give high values; factor 1 = untreated enzyme, 0 = blocked; activation factor at 5 µM; 96,000 tested, 1.4% active; AID 1024;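 active = activation factor of 2 or more for CYP2C9 at a 5 µM dose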;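 note: 0 = sulfaphenazole-blocked wells and 1 = vehicle-only wells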
Target sequence (P11712 whole entry, looked up): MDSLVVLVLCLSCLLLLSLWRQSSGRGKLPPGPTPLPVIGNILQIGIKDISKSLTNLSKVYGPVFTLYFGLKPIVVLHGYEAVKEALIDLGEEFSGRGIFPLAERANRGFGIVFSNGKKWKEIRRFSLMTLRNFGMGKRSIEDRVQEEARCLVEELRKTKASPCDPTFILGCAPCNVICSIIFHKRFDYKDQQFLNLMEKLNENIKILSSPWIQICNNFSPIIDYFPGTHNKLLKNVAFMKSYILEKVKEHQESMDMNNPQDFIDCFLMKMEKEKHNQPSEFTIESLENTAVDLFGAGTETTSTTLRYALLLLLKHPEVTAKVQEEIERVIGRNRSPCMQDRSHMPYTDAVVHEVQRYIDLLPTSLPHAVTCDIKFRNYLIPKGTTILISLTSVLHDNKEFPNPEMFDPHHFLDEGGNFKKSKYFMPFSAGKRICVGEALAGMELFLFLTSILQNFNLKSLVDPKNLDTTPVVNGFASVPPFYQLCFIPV
CYP2C9 inh: human CYP2C9 inhibition; P11712; CYP2C9 Supersomes, luciferin-H conversion, luminescence; inhibition, % at 5 µM; 96,000 tested, 20% active;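 active = blocking of liver enzyme CYP2C9 beyond about 50% at 5 µM, limit read from the data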
PostGolgi ctrl: growth of the yeast control strain, post-Golgi counter-screen; efflux-deficient yeast background strain, growth absorbance A615, 16 h; inhibition, % at 10 µM; 98,000 tested, 5% active; AID 738
CYP2C19 act: cytochrome P450 2C19 (human) activation; P33261; recombinant CYP2C19, luciferin-H EGE luminescence; hits give high values; 0 = fully inhibited enzyme, 1 = untreated enzyme; activation factor at 5 µM; 96,000 tested, under 10 active; AID 1025;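 active = activation factor of at least 2 at 5 µM in the primary screen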;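 note: 0 = wells with 2.5 mM tranylcypromine and 1 = vehicle-only wells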
The depositor's hits bear a star; . = no result given. Cut-off read from the data, not from the text of the source, unless noted: active = inhibition above about 30%; inactive = the rest.

SMILES | PostGolgi yeast | CYP2C19 inh | CYP2C9 act | CYP2C9 inh | PostGolgi ctrl | CYP2C19 act
Cc1cccc(NC(=S)NN(Cc2ccccc2)c2ccccc2)c1C | -2 | 16 | 0.7 | 29 | 14 | 0.8
Cc1c(N=C/C=C2\N(C)c3ccccc3C2(C)C)c(=O)n(-c2ccccc2)n1C | -1 | 74* | 1.1 | -10 | 4 | 0.3
Cc1cccc(-n2ccnc2SCC(=O)Nc2ccc3c(c2)OCCO3)c1 | 1 | 45 | 0.3 | 70* | -2 | 0.6
O=c1c2ccccc2n(Cc2cccc(F)c2)c(=O)n1C1CCCC1 | 10 | 32 | 0.7 | 27 | 40* | 0.7
CCSC1=C(C#N)C(c2ccc3c(c2)OCO3)C2=C(CCCC2=O)N1 (configuration not stated) | 4 | 85* | 0.3 | 67* | 10 | 0.2
Cc1ccc2nc(NC(=O)CSc3nc4c(c(=O)n3C)SC(C)C4)sc2c1 (configuration not stated) | -1 | 48 | 0.3 | 68* | 27 | 0.5
CCc1nc2ccccc2n(CCOCCn2c(=O)c(CC)nc3ccccc32)c1=O | . | 8 | 0.7 | 31 | . | 0.9
Cc1ccc(-n2ncc3c(=O)n(Cc4ccccn4)cnc32)cc1C | -1 | 0 | 0.9 | 8 | 13 | 1
Cc1ccc(Cn2ccc(-c3cnc(-c4ccccc4)s3)n2)cc1 | -10 | -4 | 0.9 | 7 | 12 | 1
C=CCc1ccccc1OCC(O)CN1CCN(c2ccccc2OC)CC1 (configuration not stated) | 13 | 44 | 1.3 | -33 | -10 | 0.6
CCn1c(=O)cc(SCC(=O)N2CCN(c3ccccn3)CC2)c2ccccc21 | 0 | 72* | 0.5 | 51* | 1 | 0.3
CCN(CC)CCCNc1oc(-c2ccc(OC)c(OC)c2)nc1C#N | 6 | 9 | 1.1 | -7 | 7 | 0.9
CCn1c(SCc2nc3ccccc3c(=O)[nH]2)nnc1-c1cccnc1 | -1 | 90* | 1.1 | -6 | 15 | 0.1
COc1ccccc1CN1C(=O)CN(C2CCCC2)C(=O)C1c1ccc(F)cc1 (configuration not stated) | 9 | 21 | 0.8 | 24 | 11 | 0.8
Cn1c(SCc2cccnc2)nc2cccnc21 | 3 | 20 | 0.9 | 15 | 1 | 0.8
COCC(=O)Nc1nc2ccc(S(C)(=O)=O)cc2s1 | -5 | 63* | 0.2 | 77* | 9 | 0.4
CCOC(=O)C1CCN(C(=O)c2sc3nc(-c4ccc(F)cc4)cn3c2C)CC1 | -5 | 20 | 0.7 | 34 | 8 | 0.8
CCn1c(=O)c(C)nn2c3ccccc3nc12 | 3 | 7 | 0.9 | 13 | -2 | 0.9
CC1(C)Cc2c(C#N)c(NC3CCCCC3)nc(-c3ccco3)c2CO1 | -11 | 6 | 0.4 | 60* | 12 | 0.9
O=C(NCc1ccccc1)c1ccc(C(=O)N(C2CCCCC2)C2CCCCC2)cc1 | 8 | 9 | 0.8 | 17 | 52* | 0.9
COc1ccccc1CNC(=O)COC(=O)c1cnccn1 | -1 | 67* | 1 | 4 | -7 | 0.3
O=C(COc1ccccc1)NC(Cc1c[nH]c2ccccc12)C(=O)O (configuration not stated) | 10 | 26 | 0.7 | 31 | 26 | 0.7
N#Cc1cnn(CC2CCCCC2)c1N | -3 | 48 | 0.7 | 29 | 7 | 0.5
O=C(Nc1cccc2nsnc12)c1ccc(F)cc1 | 8 | 26 | 0.9 | 9 | 4 | 0.7
CCCOc1ccc(C(=O)NC(C)C(=O)O)cc1 (configuration not stated) | 4 | -12 | 1.2 | -18 | -2 | 1.1
SMILES | PostGolgi yeast | CYP2C19 inh | CYP2C9 act | CYP2C9 inh | PostGolgi ctrl | CYP2C19 act
CCC(=O)N(Cc1cc2c(C)ccc(C)c2[nH]c1=O)C1CCCCC1 | -8 | 5 | 0.8 | 18 | 31* | 0.9
COc1ccc(OC)c(S(=O)(=O)N2CCC(C(=O)NCc3ccccc3OC)CC2)c1 | -20 | 35 | 2.4* | -144 | 12 | 0.7
C=CCn1c(SCC(=O)c2ccccc2)nnc1-c1ccc2c(c1)OCO2 | -1 | 77* | 0.6 | 41 | 9 | 0.2
Cc1[nH]c2ccccc2c1Cc1nnc(SCC(=O)NCc2ccco2)o1 | -12 | 47 | 2.6* | -158 | 0 | 0.5
CC(C)(C)n1nnnc1C(c1cccs1)N1CCCc2ccccc21 (configuration not stated) | 18 | 37 | 0.7 | 30 | 21 | 0.6
Cc1ccc(O)c(C(=O)c2coc(=N)c(C(=O)NC(C)C)c2)c1 | -5 | 33 | 1.1 | -7 | 1 | 0.7
CCCC(c1nnnn1Cc1ccc(OC)cc1)N1CCN(c2ccccc2OC)CC1 (configuration not stated) | -6 | 43 | 0.5 | 48 | 13 | 0.6
Cc1ccc(-c2cc(-c3ccccc3Cl)c(C#N)c(N)n2)o1 | 0 | 92* | 0.2 | 82* | 8 | 0.1
Cc1ccc(Oc2c(C=O)c3ccccc3n2C)cc1 | 7 | 68* | 1 | -3 | 33* | 0.3
Cc1cc(-c2ccccc2)nc(N(C)NC(=O)c2cccc(C(F)(F)F)c2)c1S(C)(=O)=O | -7 | 15 | 0.9 | 13 | 3 | 0.8
Cc1cc(C(=O)NCc2ccco2)cs1 | 4 | 49 | 0.5 | 48 | 12 | 0.5
CC(C)(CSc1nncn1N)NS(=O)(=O)c1ccc(Cl)cc1 | -4 | 95* | 0.5 | 51* | 8 | 0.1
COc1cccc(NC=C2C(=O)OC3(CCCCC3)OC2=O)c1 | -7 | 6 | 1 | 0 | 4 | 0.9
O=C1C=C(c2ccccc2)C(=O)N1Nc1ccccc1 | 104* | 17 | 0.7 | 28 | 30 | 0.8
CC(C)=C1C2CCC1C1C(=O)N(NC(=O)COc3ccc(C(C)(C)C)cc3)C(=O)C21 (configuration not stated) | -8 | 12 | 0.7 | 31 | 25 | 0.9
COc1ccc(C2C=C(c3cccs3)Nc3nc(CCCO)nn32)cc1 (configuration not stated) | 9 | 18 | 0.5 | 47 | 45* | 0.8
COc1ccc(-c2noc(CCCC(=O)NCc3ccco3)n2)cc1OC | -5 | 13 | 0.9 | 13 | 0 | 0.9
CN(C)c1nc(OCC(=O)NC(C)(C)C)nc(N(C)C)n1 | -5 | 37 | 1 | -1 | 5 | 0.6
O=C(NCC(c1cccs1)N1CCOCC1)c1cc2ccccc2o1 (configuration not stated) | -4 | 75* | 0.3 | 74* | 0 | 0.3
COC(=O)CSc1nnc(SCc2ccccc2)s1 | 23 | 1 | 1 | -3 | 12 | 1
COC(=O)c1nc(C(=O)OC)c(C(=O)OC)nc1C(=O)OC | 5 | -13 | 1.1 | -14 | 4 | 1.1
